Screening results as filed in PubChem.
HT1080 IDH1KD tx = qHTS for induction of synthetic lethality in tumor cells producing 2HG: qHTS for the HT-1080-IDH1KD cell line; AID 686971, 2013; HT-1080 IDH1 knockdown viability, ATP luminescence, 48 h; Potency, µM (doses to about 46.1 µM), for the others: at the highest dose activity, negative = toxicity, hits mostly cytotoxic; 360,000 tested, 2% active;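 also: potency is read from the fitted curve at half-maximal effect; 0% = DMSO wells and -100% = cell-free medium wells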
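Cytotoxicity counter-line: IDH1KD HT-1080, 48 h, CellTiter-Glo. Curves classed by r2, magnitude and activity.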
HT1080NT lethal = qHTS for induction of synthetic lethality in tumor cells producing 2HG: qHTS for the HT-1080-NT fibrosarcoma cell line | HT-1080-NT fibrosarcoma viability, CellTiter-Glo ATP luminescence, 48 h | Potency, µM (titrated, usually from 46.1 µM), for the others: at the top dose activity, negative = less viability, most hits filed as cytotoxic | 360,000 tested, 1.6% active | AID 686970, 2013;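 also: NT is the 2HG producing partner of a matched IDH1 knockdown line; potency is read from the fitted curve at half-maximal effect; 0% = DMSO-treated cells and -100% = media-only wells without cells; nearly all actives have a fitted effect of over 55% in size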
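HT-1080-NT; 750 cells/well; 5% FBS RPMI; 48 h compound, 37 degrees C; CellTiter-Glo luminescence; curve fitting and curve-class assignment.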
IL1B secr inh = qHTS for Inhibitors of Inflammasome Signaling: IL-1-beta AlphaLISA Primary Screen; THP-1 LPS/ATP IL-1B secretion, AlphaLISA, 16 h; stronger effect = lower value; activity change, % at 57.5 µM; 360,000 tested, 4.7% active; AID 743279, 2014; in the data active = activity change below about -50%; inconclusive = mostly about -30% to -49%
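Secreted IL-1B measured by AlphaLISA bead assay after 16 h compound exposure of THP-1 cells; compounds (final up to 57.5 uM) added 1 h before LPS (250 ng/mL) and ATP (1.25 mM) stimulation; lower signal means less secretion.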
DT40 TDP1 no CPT = qHTS for Inhibitors of human tyrosyl-DNA phosphodiesterase 1 (TDP1): qHTS in cells in absence of CPT | DT40 Tdp1-/- hTDP1 cells, no CPT, ATP luminescence, 48 h | Potency, µM (titrated, usually from 46.2 µM), without a hit: top-dose activity change, negative = growth inhibition, hits mostly inhibitors | 420,000 tested, 15% active; also: potency is read from the fitted curve at half-maximal effect; nearly all actives have a fitted effect of over 55% in size
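Growth of hTDP1-complemented DT40 Tdp1-knockout cells is measured by ATP luminescence after at least 48 hr compound exposure at 37 °C, with DMSO substituting for the 20 nM CPT used in the parallel screen.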
DT40 TDP1 CPT = qHTS for Inhibitors of human tyrosyl-DNA phosphodiesterase 1 (TDP1): qHTS in cells in presence of CPT | chicken DT40 Tdp1-/-;hTDP1 cells + 20 nM CPT, ATP luminescence, 48 h | Potency, µM (titrated, usually from 46.2 µM), for inactives: at the top dose activity change, negative = growth inhibition, most hits filed as inhibitors | 420,000 tested, 12% active | AID 686979, 2013; also: potency is read from the fitted curve at half-maximal effect; nearly all actives have a fitted effect of over 55% in size
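Chicken DT40 Tdp1-/- cells stably complemented with human TDP1 were seeded at 400 cells/well in medium containing 20 nM camptothecin, exposed to pin-transferred compounds, and grown at 37 °C for at least 48 hr. Viability was read as ATP luminescence.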
* marks the source's active call; other numbers are inactive results; u = inconclusive; x = no result shown. A selection: hits, their analogues and other compounds. The true share with any hit is near 19%. Unless noted, calls follow the shape of the dose curve; as a rule, active = well fitted curve in the direction sought with a large enough effect; inconclusive = small, poorly fitted or top-dose-only effect, or another doubt; inactive = no such curve, though single readings can be large; an effect the other way counts as inactive or inconclusive. Unless noted, % is scaled to controls: 0 for no effect and ±100 for the full control effect.

SMILES	HT1080 IDH1KD tx	HT1080NT lethal	IL1B secr inh	DT40 TDP1 no CPT	DT40 TDP1 CPT
CC(C)c1ccc(NC(=O)C[n+]2ccn(C3=C([O-])c4ccccc4C3=O)c2)cc1	-13%	-12%	39	-26%	-1%
CCc1cc[n+](C(C(=S)Nc2cccc(C)c2)=C([O-])c2ccc(C)c([N+](=O)[O-])c2)cc1	0%	-2%	-18	x	16µM*
CC(C)CC(NC(=O)c1ccc(Cl)cc1)C(=O)OCC(=O)c1ccc2c(c1)NC(=O)CO2 (stereo unspecified)	8.2µM*	10µM*	-86*	12µM*	12µM*
CCCNC(=S)NC1CC2CCC(C1)N2Cc1ccccc1 (stereo unspecified)	3%	4%	-4	-19%	u
O=[N+]([O-])c1ccc2nc(/C=C/c3ccc(Cl)cc3)[nH]c2c1	u	u	-94*	18µM*	21µM*
